Screening data: PubChem BioAssay, several laboratories
A selection: hits, their analogues and other compounds. The true share with any hit is near 4.9%.
CSC inhib: blocks cancer stem cells; cancer stem cell-like cells viability, luminescence; inhibition, % at 7.5 µM; 1.1% of 300,000 active; AID 2717; in the data active = inhibition above about 75%; inconclusive = no clear call, values can overlap the other calls; tested in HMLE shEcad cells
PP1 inh: counter-screen for PP5 inhibitors: inhibitors of human PP1-alpha; inhibition, % at 6.7 µM; 0.9% of 320,000 active; purified PP1alpha, OMFP fluorescence; P62136; AID 2235;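 active = inhibition above the mean inhibition of all tested compounds plus 3 SD, computed separately for each screening campaign, cut at about 15% in these data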
Beta cell apopt: beta cell apoptosis inhibition | INS-1E cytokine-induced death, ATP luminescence, 48 h; percent of positive-control rescue, neutral wells zero | protection from apoptosis, % (concentration not given with the values) | 0.8% of 300,000 active;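 active = Every replicate reaches about 75%, or at least half do and their mean reaches it too, limit read from the data; inconclusive = At least half of replicates reach the limit but their mean does not; inactive = Under half of replicates reach the limit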;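 also: higher means more ATP so stronger rescue from cytokine killing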
Calb FLC: C. albicans growth modulation with fluconazole; AID 1979; C. albicans CaCi-2 (fluconazole-resistant clinical isolate) + fluconazole, Alamar Blue growth, 48 h; 0.57% of 300,000 active; growth inhibition, % (concentration not given with the values);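 active = growth inhibition above about 58% in most replicates, limit read from the data, passing the limit was not always enough; inconclusive = exactly half the replicates above a set limit; inactive = most replicates below a set limit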;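 also: all wells also contain fluconazole at 8 µg/ml as a sub-toxic cotreatment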
Mdm2 MdmX PPI: inhibitors of human Mdm2/MdmX interaction; O15151+Q00987; SaOS-2 split-luciferase Mdm2/MdmX complementation, luminescence; inhibition, % at 8 µM; 3% of 330,000 active; AID 485346;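 active = inhibition of at least 50% at 8 µM in the primary screen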
PP5 inh: inhibitors of human protein phosphatase 5 (PP5) | inhibition, % at 6.7 µM | P53041 | purified PP5c, OMFP substrate fluorescence | AID 1987 | 0.18% of 320,000 active;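 active = inhibition above the campaign's mean inhibition across all tested compounds plus 3 SD, cut at about 9.5% in these data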
Target sequence (P53041 whole entry, looked up): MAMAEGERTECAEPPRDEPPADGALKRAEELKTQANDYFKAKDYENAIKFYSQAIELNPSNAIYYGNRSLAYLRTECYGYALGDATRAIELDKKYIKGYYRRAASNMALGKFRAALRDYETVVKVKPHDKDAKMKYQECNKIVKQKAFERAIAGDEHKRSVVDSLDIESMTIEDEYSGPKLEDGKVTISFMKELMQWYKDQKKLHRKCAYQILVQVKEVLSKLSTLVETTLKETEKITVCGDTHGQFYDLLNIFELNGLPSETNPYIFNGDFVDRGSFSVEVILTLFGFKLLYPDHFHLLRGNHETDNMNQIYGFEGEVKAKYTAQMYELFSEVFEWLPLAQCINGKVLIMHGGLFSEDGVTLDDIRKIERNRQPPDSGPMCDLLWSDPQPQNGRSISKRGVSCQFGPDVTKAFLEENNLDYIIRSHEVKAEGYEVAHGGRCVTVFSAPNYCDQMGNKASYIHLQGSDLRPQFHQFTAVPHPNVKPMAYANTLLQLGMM
Mdm2-MdmX conf: confirmation of human Mdm2/MdmX interaction inhibitors; shares compounds with Mdm2 MdmX PPI; Mdm2-MdmX binding, luminescent assay; inhibition, % at 8 µM; 55% of 10,000 active; AID 489028; in the data active = inhibition above about 40%
FLuc counter: full-length luciferase inhibition in Mdm2/MdmX counter-screen; shares compounds with Mdm2 MdmX PPI; SaOS-2 full-length luciferase counterscreen, luminescence; inhibition, % at 8 µM; 77% of 6,200 active; AID 504607;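 active = mean inhibition at 8 µM reaching about 37%, which flags the compound as non-specific, limit read from the data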;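 also: p53-null SaOS-2 cells with luciferase driven by a doxycycline-inducible promoter; compound on cells about two nights before reading with doxycycline added after day one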
Large screens that a line does not name were inactive (follow-up assays come after a bar, where shown).

N#C/C(=C(/O)c1ccc([N+](=O)[O-])o1)c1nc2ccccc2[nH]1	none
CC(C)(C)CC(=O)Nc1cc2c3c(c1)CCN3C(=O)CC2	none
Cc1ccc(S(=O)(=O)N2[C@@H](c3ccccc3)C(C(=O)O)=CC[C@H]2c2cccc(Cl)c2)cc1	none (no result: Calb FLC)
COc1cc2[nH]c(=O)n(CCC(=O)N3CCN(c4cc(Cl)ccc4C)CC3)c(=O)c2cc1OC	Mdm2 MdmX PPI 75 | Mdm2-MdmX conf inactive
COC(=O)c1ccccc1NC(=O)c1nc(S(=O)(=O)Cc2ccccc2)ncc1Cl	CSC inhib 100, Beta cell apopt 99, Mdm2 MdmX PPI 98 | Mdm2-MdmX conf 91 | FLuc counter 67
O=C(c1ccc(-c2ccccc2)cc1)c1ccc([N+](=O)[O-])cc1	none
CCOC(=O)c1sc(N)c(C(=O)Nc2ccccc2OC)c1C	Mdm2 MdmX PPI 56.2 | Mdm2-MdmX conf 64.6 | FLuc counter 57.4
Cc1nc(SCC(=O)Nc2ccc(CN3CCCC3)cc2)c2c(C)c(C)sc2n1	Mdm2 MdmX PPI 84 (no result: CSC inhib, Calb FLC) | Mdm2-MdmX conf inactive | FLuc counter 64
CC(C)OCCCn1c(=N)c(C(N)=S)cc2c(=O)n3ccccc3nc21	Mdm2 MdmX PPI 61.1 (no result: Beta cell apopt) | Mdm2-MdmX conf inactive
CCOC(=O)N1CCN(C(=O)Cn2nc(C)n3nc(-c4ccc(CC)cc4)cc3c2=O)CC1	none
CC(=O)N(C(C)=O)c1ncc2c([nH]c3ccccc32)c1C#N	Mdm2 MdmX PPI 81.8 | Mdm2-MdmX conf 85.8 | FLuc counter inactive
Cc1nn(C2CCCO2)c(=O)nc1N (stereo not drawn)	none
Cc1ccc(-c2csc(NC(=O)c3cccc(S(=O)(=O)N4CCN(C)CC4)c3)n2)cc1	Mdm2 MdmX PPI 73.2 | Mdm2-MdmX conf 65.3 | FLuc counter 38.6
CS(=O)(=O)N1N=C(c2cccs2)CC1c1ccco1 (stereo not drawn)	none
O=C(COC(=O)CNC(=O)c1sc2ccccc2c1Cl)Nc1c(Cl)cc(Cl)cc1Cl	Calb FLC inconclusive
Cc1ccc(-c2nn3c(C)nnc3s2)cc1NC(=O)c1ccc(-c2ccc(Cl)cc2Cl)o1	Mdm2 MdmX PPI 80 (no result: Beta cell apopt, Calb FLC) | Mdm2-MdmX conf inactive
CCOc1ccc(C(=O)Nc2c(C(=O)N3CCC(N4CCCCC4)CC3)oc3ccccc23)cc1	none
CCn1c(SCC(=O)N2CCCCC2C)nc2c1c(=O)n(C)c(=O)n2C (stereo not drawn)	none (no result: CSC inhib)
Cc1cc(C(=O)Cn2nnc3ccccc3c2=O)c(C)n1-c1ccccc1F	Mdm2 MdmX PPI 85.1 | Mdm2-MdmX conf 78.3 | FLuc counter 103.4
CSCCC(NC(=O)c1cccc(C)c1)C(=O)OCC(=O)Nc1c(C)nn(-c2ccccc2)c1C (stereo not drawn)	none
CC(=O)NS(=O)(=O)c1ccc(NC(=S)NC(=O)C2CCC2)cc1	none (no result: CSC inhib, PP1 inh, Beta cell apopt, PP5 inh)
COc1ccccc1Nc1nc(NCCC(C)C)nc(N)c1[N+](=O)[O-]	Mdm2 MdmX PPI 53 | Mdm2-MdmX conf 41 | FLuc counter 80
COc1ccc(NC(=O)c2cc(S(=O)(=O)NCC3COc4ccccc4O3)ccc2F)cc1 (stereo not drawn)	none
Cc1ccc(C2(CCNCc3ccc(N(C)C)cc3)CCOC(C(C)C)C2)cc1 (stereo not drawn)	Mdm2 MdmX PPI 92.5 | Mdm2-MdmX conf inactive
CCn1c(CC(=O)Nc2cccc(OC)c2)nnc1SCC(=O)Nc1nccs1	Mdm2 MdmX PPI 57 | Mdm2-MdmX conf 54 | FLuc counter 59
COCCNC(=O)Cn1cnc2c(cnn2-c2ccc(C)cc2)c1=O	none
Cc1onc(-c2ccccc2Cl)c1C(=O)N1CCN(c2cccc(Cl)c2)CC1	Mdm2 MdmX PPI 54 (no result: Beta cell apopt) | Mdm2-MdmX conf 59 | FLuc counter 57
COCCCNC(=O)C1=CCN(S(=O)(=O)c2ccc(OC)cc2)CC1	none
N#CC1=C(N)Oc2cc(N)ccc2C1c1cc(Br)cs1 (stereo not drawn)	Mdm2 MdmX PPI 58 (no result: PP1 inh, PP5 inh) | Mdm2-MdmX conf inactive
O=C(NCCCCc1ccccc1)c1ccccc1	none
CN(C)CCNc1ncnc2c1sc1nc(-c3ccccc3)c3c(c12)CCCC3	Mdm2 MdmX PPI 100 | Mdm2-MdmX conf 70 | FLuc counter 41
CNc1nc(N)c([N+](=O)[O-])c(Nc2ccccc2OC)n1	Mdm2 MdmX PPI 65 (no result: CSC inhib, Beta cell apopt) | Mdm2-MdmX conf inactive | FLuc counter 71
Cc1c(C(=O)NN)sc(=S)n1C	none
CC(C)Cn1c(SCC(=O)Nc2cccnc2Cl)nnc1-c1ccco1	none (no result: PP1 inh, Calb FLC, PP5 inh)
O=C(N/N=C/C=C/c1ccc(Br)cc1)C(O)c1ccccc1 (stereo not drawn)	none
CCn1cc(C(=O)NCCC(=O)NC(C)C)c(=O)c2cc3c(cc21)OCO3	none
COc1ccc(-c2cc(=O)oc3cc4occ(C)c4cc23)cc1	none
COc1ccc(OCc2cccc(C(=O)Nc3cc(C)on3)c2)cc1	Calb FLC inconclusive | Mdm2-MdmX conf inactive
COc1ccc(S(=O)(=O)Nc2ccccc2OC)cc1NC(=O)c1cc2ccccc2oc1=O	Mdm2 MdmX PPI 73 | Mdm2-MdmX conf inactive
O=C(Nc1cccc([N+](=O)[O-])c1)Nc1ccc2c(c1)CCC2	Mdm2 MdmX PPI 72.1 | Mdm2-MdmX conf inactive
Cc1c2ccccc2nc2ccccc12	none
Cc1ccc(C(=O)C[n+]2ccc3ccccc3c2)cc1	none
COCc1cc(C)nc(Nc2ccccc2OC)c1C#N	none
O=C(NCc1ccc2c(c1)OCO2)c1ccccc1Cl	none
O=C(NCc1ccccc1)c1c(Cl)nc(Cl)c(Cl)c1Cl	Mdm2 MdmX PPI 100 | Mdm2-MdmX conf 94 | FLuc counter 53
CCN1C(=O)/C(=C\c2nc3ccccc3c(=O)n2CC)c2ccccc21	none (no result: CSC inhib)
CCc1ccc(-c2cn(-c3nc(C)cc(C)n3)c(=N)o2)cc1	Mdm2 MdmX PPI 53 | Mdm2-MdmX conf 52 | FLuc counter 68
CCNC(=O)c1ccccc1SCc1ccccc1	none
CC(=O)Nc1cccc(C(=O)/C=C/c2ccc(F)cc2)c1	Calb FLC inconclusive, Mdm2 MdmX PPI 73 | Mdm2-MdmX conf inactive
C/C(=N\Nc1ncnc2sc(C)c(C)c12)c1ccccn1	Beta cell apopt 98, Mdm2 MdmX PPI 99 (no result: CSC inhib) | Mdm2-MdmX conf 61 | FLuc counter 77
COc1ccc(CCNC(=O)C2CCN(Cc3nc(-c4ccccc4C)oc3C)CC2)cc1OC	none
Cc1cccc2sc(N(CCN(C)C)C(=O)/C=C/c3cccs3)nc12	Mdm2 MdmX PPI 62.6 | Mdm2-MdmX conf inactive
